In PubChem BioAssay (NCI):
Compounds without any hit were thinned out: in the full panel of roughly 79,000, 15% have a hit. Unmarked numbers belong to inactive results. Calls of active or inactive are those of the source. Cut-off read from the data, not from the text of the source: active = growth inhibition above about 70%; inactive = the rest.

How the values were obtained:
[1] = NCI Yeast Anticancer Drug Screen. Data for the rad50 strain (AID 155);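 note: 0% = growth of vehicle-only cultures of the same strain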; conditions: S. cerevisiae rad50 strain growth inhibition; at 50.0 µM; active compounds read high
Outline: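 Readout: growth inhibition relative to vehicle-treated cultures. Compound exposure was carried out in a genetically defined yeast strain deficient in DNA damage repair.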

[2] = NCI Yeast Anticancer Drug Screen. Data for the mec2-1 strain (AID 157); conditions: S. cerevisiae mec2-1 strain, at 50.0 µM, active compounds read high
Outline: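 Growth inhibition is read against vehicle-treated controls after compound exposure of the mec2-1 yeast strain, which is defective in DNA damage repair or cell cycle control.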

[3] = NCI Yeast Anticancer Drug Screen. Data for the sgs1 mgt1 strain (AID 161);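 note: 0% = growth of cultures given vehicle only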; conditions: S. cerevisiae sgs1 mgt1 strain, at 50.0 µM, active compounds read high
Outline: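 Percent growth inhibition was derived by comparing compound-exposed mutant yeast with vehicle-exposed cultures. The strain carries alterations in DNA damage repair.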

[4] = NCI Yeast Anticancer Drug Screen. Data for the cln2 rad14 strain (AID 165);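 note: 0% = growth equal to vehicle treated cultures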; conditions: S. cerevisiae cln2 rad14 strain, at 50.0 µM, active compounds read high
Outline: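 Growth inhibition, relative to vehicle-treated controls, is the read-out. The test organism is a yeast strain with defined genetic alterations, cln2 rad14.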

[5] = NCI Yeast Anticancer Drug Screen. Data for the bub3 strain (AID 167); conditions: S. cerevisiae bub3 mutant strain, at 50.0 µM, active compounds read high
Outline: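 Readout: yeast growth inhibition, expressed relative to vehicle-only wells. The test organism is a mutant strain from a panel with lesions in DNA repair or checkpoint genes.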

[6] = NCI Yeast Anticancer Drug Screen. Data for the mlh1 rad18 strain (AID 175); conditions: S. cerevisiae mlh1 rad18 strain growth inhibition; at 50.0 µM; active compounds read high
Outline: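 Cells of a genetically altered yeast strain, deficient in DNA damage repair, were treated with compound. Their growth was then compared with that of vehicle-treated cultures to give inhibition.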

Compound	growth inhibition [1]	growth inhibition [2]	growth inhibition [3]	growth inhibition [4]	growth inhibition [5]	growth inhibition [6]
ClCCOc1ccc2ccccc2c1	13.4%	-6.1%	0.55%	4.05%	0.5%	12.1%
O=C1c2cc3c(cc2C(=O)c2ncccc21)CCCC3	64.7%	48.4%	62.1%	10.3%	71.1% (active)	76.1% (active)
CN(C)C=Nc1c(Br)cc(Br)c2nonc12	-26.7%	-31.1%	-32.5%	-23.8%	-22.9%	-8.45%
CC(C)N(C(=O)C12C3C4C5C3C1(C#N)C5C42)C(C)C (stereo not drawn)	10.1%	6.95%	12.1%	5.95%	2.35%	-9.45%
O=c1cc2c(n[nH]1)CCCC2	8.85%	4.55%	2.55%	16.9%	-0.75%	11.4%
COc1ccccc1NC(=O)C(/C=N/C(N)=S)=C(\C)O	-20.1%	-6.5%	-33.1%	7.6%	-3.65%	-14.4%
Nc1nc(N)c2nn(-c3ccc(C(=O)O)cc3)nc2n1	-13.6%	7.85%	-5.15%	-16.9%	-11.2%	6.05%
COC(=O)c1cc(C)n(C)c(=O)c1CNS(=O)(=O)c1ccc(C)cc1	-1.25%	6.45%	0.85%	-6%	-2.8%	-12.3%
c1cc2c3c(cccc3c1)-c1nc3c(ccc4ccccc43)nc1-2	-0.15%	22.8%	19.6%	11.6%	10.4%	12.3%
O=C(Cc1ccccc1)NCO	2.95%	6.35%	-9.6%	-52.4%	-3.5%	4.6%
COc1ccccc1NC(=O)C1=C(C)NC(C)=C(C(=O)Nc2ccccc2OC)C1c1ccccc1OC	15.2%	-6.65%	-26.8%	17.1%	0.35%	1.85%
COc1cccc(/C=N/O)c1OC	6.75%	4.25%	2.6%	8.55%	-1.85%	2%
CC(=O)/C=C\C1CC2C=CC1C2 (stereo not drawn)	-11.6%	-10.2%	3.65%	17.1%	-20.4%	31.6%
Nc1nc(N)c2c(n1)NCN(OCCOc1ccc(Cl)cc1Cl)C2	1.1%	3%	9.15%	-26.8%	-14.8%	9.8%
CCCCCCCCNC(C(=O)c1ccc(Cl)cc1)c1ccc(Cl)cc1 (stereo not drawn)	8.05%	17.4%	21.6%	-18.3%	-8%	25.8%
CCOC(=O)CC(O)(c1ccccc1)c1ccccc1	-30.9%	-47.4%	7.35%	5.1%	-25.2%	-31.5%
O=c1[nH]c(Nc2nc3ccccc3[nH]2)nc(O)c1-c1ccccc1	-2.85%	-14%	-23.2%	-6.7%	-6.05%	-28.6%
CC(C)CNC(=S)N/N=C/c1ccc(N)cc1	31.6%	13.7%	3%	27.8%	6%	-1.1%
CN(C)c1ccc(S(=O)(=O)c2ccc(N(C)C)c([N+](=O)[O-])c2)cc1[N+](=O)[O-]	24%	-9.65%	-9.8%	0.45%	3.65%	-30.9%

Compound	growth inhibition [1]	growth inhibition [2]	growth inhibition [3]	growth inhibition [4]	growth inhibition [5]	growth inhibition [6]
CCCCCCCCC(=O)OCC(=O)N(C)C	15.6%	8.8%	6.35%	13.3%	2.9%	9.4%
CN(C)c1ccc(-c2cc(C(=O)O)c3cc(I)ccc3n2)c(Cl)c1	45.9%	30.6%	36.5%	51.4%	46.1%	35.8%
CCOC(=O)c1ccc(N(CC(O)CN)S(=O)(=O)c2ccc(C)cc2)cc1 (stereo not drawn)	5.7%	-9.5%	-11.2%	4.15%	3.5%	-1.5%
CSc1ccc(NC(=O)Oc2cc(C)c(Cl)cc2C(C)C)cc1	39.6%	94.8% (active)	91.8% (active)	15.8%	97.8% (active)	93.5% (active)
O=C1OCC2=C1C(c1ccc3c(c1)OCO3)c1cc3c(cc1O2)OCO3 (stereo not drawn)	-6.8%	-10.9%	-39.2%	5.4%	-8.6%	-16.6%
Cc1ccc(C=C(C(=O)O)C(=O)O)o1	-21.3%	-29.4%	-17.6%	-8.05%	-13.4%	-56.2%
O=C1c2c(ccc3c2CCCC3)CC12Cc1ccc3c(c1C2=O)CCCC3	20.1%	13.8%	-0.85%	23.9%	7%	12.1%
COc1ccc(N2C(=O)C3c4[nH]c5ccccc5c4C4CC(C)(C)CC(C)(C)C4C3C2=O)cc1 (stereo not drawn)	35.9%	10.7%	13.3%	-13.1%	33.1%	8.65%
O=C(Nc1ccccc1)c1ccccc1C(O)(c1ccccc1)c1ccc(Cl)cc1 (stereo not drawn)	84.7% (active)	14%	77% (active)	11.1%	52%	56.3%
O=C(NCCCl)Oc1ccccc1	6.85%	-15.5%	-7.95%	-0.1%	-4.9%	-9.1%
CC12CCC(=O)[C@@]1(C)CCCC2O (stereo partly drawn)	-34.2%	-34.4%	-12.8%	-34.6%	-26.8%	-32.2%
Cc1ccc(Nc2nc(NS(=O)(=O)c3cc(C)c(Cl)cc3S)n(C)n2)cc1	-15.1%	-33.5%	-29.7%	-7.1%	-32.9%	-21.8%
CCOC(=O)C1=C(O)c2ccccc2S(=O)(=O)N1C (tested in a mixture with another compound)	4.05%	20.3%	14%	-18.9%	-25.6%	0%
CC1(C)CCCC(C)(C)C1=NO	-20.2%	-5.6%	-9.75%	12.4%	5.75%	22.9%
NCCCCCCN1CCN(c2cccc(Cl)c2)CC1	14.2%	21.9%	14.8%	7.55%	13.8%	-13.4%
COc1ccc(-c2c(C#N)c(N)n(C3OCC(O)C(O)C3O)c(=S)c2C#N)cc1 (stereo not drawn)	-33.6%	-6.5%	-15.3%	-37.8%	-1.9%	3.4%
O=[N+]([O-])c1ccc2c(ccn2C2OCC(O)C(O)C2O)c1 (stereo not drawn)	5.7%	13.6%	8.7%	-3.55%	18.1%	-2.7%
COC1OC(CO)C(O)C(OCc2ccccc2)C1OCc1ccccc1 (stereo not drawn)	-4.35%	0.5%	-5.35%	-10.3%	-7.4%	-19.3%
CCN1N=Nc2ccccc2NC1=O	18.1%	9.85%	8.45%	4.5%	-13.1%	-25.3%
